# Values joined by “and” are separate entries in the source; they are usually repeats but may differ in a detail not shown here. Equal entries are not always repeated. Records with an inconclusive call do not appear. Active and inactive are the calls of the source. Calls follow the shape of the dose curve; as a rule, active = well fitted inhibition curve with a large enough effect; inconclusive = small, poorly fitted or top-dose-only effect; inactive = no such curve, though single readings can be large or run the other way.
# Assay: Acumen qHTS Assay for Inhibitors of the mTORC1 Signaling Pathway in MEF (Tsc2-/-, p53-/-) Cells: Hit Validation;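 also: phospho-rpS6 Ser235/236 immunofluorescence normalized to propidium iodide cell count; nearly all actives have a fitted effect of over 65% in size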;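 as to activity change, negative = inhibition: cells exposed to compound for 24 hours; plate controls were DMSO for no effect and 7.5 nM rapamycin control for full effect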
# Conditions: Acumen imaging; activity change, negative = inhibition: at 37.3 µM (top of the series)
# Potency is read from the fitted curve at half-maximal effect.
SMILES,Potency,"activity change, negative = inhibition"
Cc1cccc(NS(=O)(=O)c2ccc3[nH]c4c(c3c2)CCCCCC4)c1,5.21 µM (active),–
Cc1cc(C)c(/C=C2\C(=O)Nc3ccccc32)[nH]1,–,0.812% and 7.57%
COc1ccc(NC(=O)c2c(NC(=O)COc3ccccc3)sc3c2CCC(C)C3)cc1 (stereo unspecified),–,6.92%
CCc1ccc(NC(=O)C2CCCN(S(=O)(=O)c3cccc4cccnc34)C2)cc1 (stereo unspecified),–,-7.11%
CC(C)OCc1cc(CN2CCN(c3cccc(C(F)(F)F)c3)CC2)c(O)c2ncccc12,11.7 µM (active),–
CCc1ccc(NC(=O)Cn2nc(C(F)(F)F)c3c2CCCC3)cc1,–,-28%
CCCCN1C(=O)C(O)(c2c(C)[nH]c3ccccc23)c2cc(Br)ccc21 (stereo unspecified),–,-47%
CC(=O)Nc1ccc2nc(-c3cc(C)ccc3C)[nH]c2c1,–,-21.9%
COc1ccc(NC(=O)CSc2nc3ccccc3nc2N2CCC(C)CC2)cc1,–,6.7%
CCOc1ccc(Nc2nc(N)c(C(=O)c3ccccc3Cl)s2)cc1,–,-95%
COc1ccc(C2Sc3ccccc3NC3=C2C(=O)c2ccccc23)c(OC)c1OC (stereo unspecified),–,-65.9%
O=C(Nc1ccc(F)c(F)c1)c1ccc(F)c(S(=O)(=O)N2CCC3(CC2)OCCO3)c1,10.4 µM (active),–
CCCCC1CCC(C(=O)N2CC(=O)Nc3ccc(Cl)cc3C2c2ccc(F)cc2)CC1 (stereo unspecified),–,-41.1%
COc1cc(NC(=O)CSc2ccc(-c3ccccn3)nn2)cc(OC)c1,–,-6.23%
CCOC(=O)c1[nH]c2ccccc2c1NC(=O)c1ccccc1OCC,2.93 µM (active),–
CCOCc1cc(CN2CCN(c3ccccc3OC)CC2)c(O)c2ncccc12,5.21 µM (active),–
